Drawing on PubChem BioAssay (NCI), this text covers growth for 40 compounds.

Molecules are shown by their SMILES. About 83,000 compounds went through this panel and 20% of them were active in at least one assay; those are over-represented in the sample as a whole.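 Growth was measured after 48 h exposure to one concentration of compound in 96-well plates. Values under 10 count as active.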 Active and inactive are the calls of the source.

The subject of this test is HT29 colon. Kind of test: NCI-60 one-dose screen, 48 h (100 = growth as untreated, 0 = no growth, -100 = all killed). Particulars: 10 µM unless noted. The protocol:
Growth inhibition of the HT29 human tumor cell line is measured as a screen for anti-cancer activity. Cells are grown in 96 well plates and exposed to the test compound for 48 hours. Compounds are tested at a single concentration, which is 10^-5 M for most compounds. The reported endpoint is percent growth (GI% or GIPRCNT), where numbers from 0 - 100% represent growth inhibition, and numbers from -100% - 0 represent cell death. For example, a value of 40 represents 60% growth inhibition. A value of 0 means no net growth occurred over the course of the experiment. A value of -40 indicates 40% of cells at the beginning of the experiment died by the end of the experiment. A value of -100 means all cells are dead at the end of the experiment.
NCI-60 Human Tumor Cell Lines Screen was performed using the standard one-dose NCI protocol, which is described in more detail at https://dtp.cancer.gov/discovery_development/nci-60/default.htm.
Compounds with GIPRCNT values below 10 were considered active. Activity score was based on GIPRCNT using the following formula: […]
Score is 0 for GIPRCNT values of 100 or above, 50 for GIPRCNT values of 0, and 100 for GIPRCNT values of -100.
As to `CCn1c(=O)c2c(=O)c3c4c(oc3oc2c2ccccc21)C(=O)c1ccccc1C4=O`, the growth is 63% (inactive).

Regarding `COc1cccc(-c2nc3sccn3c2-c2ccnc(NCCCNS(=O)(=O)c3ccccc3)n2)c1`, the growth was 29.4% (inactive).

As to `COc1cc(C2C=C(C)N=C3SC=C(C)N32)cc(OC)c1OC` (stereo not given), the growth was -37.2% (active).

With `Cc1cccc(-n2c(C)nc3ccc(NC(=O)NCCCl)cc3c2=O)c1`, the growth is 106% (inactive).

On to `CCN1C(=O)N[C@H]2[C@@H]3NC(=O)c4ccc(Cl)n4[C@@H]3C[C@]21O`, for which the growth was 2.91% (active).

For the compound `Cc1sc(N=Nc2ccc(N(C)C)cc2)[n+]([O-])c1C`, the growth was 103% (inactive).

For `CCNC(=O)C1CCCN1C(=O)C(CCCN=C(N)N)NC(=O)C(CC(C)C)NC(=O)C(CC(C)C)NC(=O)C(Cc1ccc(O)cc1)NC(=O)C(CO)NC(=O)C(Cc1c[nH]c2ccccc12)NC(=O)C(Cc1cnc[nH]1)NC(=O)C1CCC(=O)N1` (stereo not given), the growth is 97.4% (inactive).

For the compound `FC(F)(F)c1cccc(-n2nnc3cnc(Nc4ccc(N5CCCCC5)cc4)nc32)c1`, the growth is 74.3% (inactive).

As for `O=[N+]([O-])c1cccc(-c2cc(-c3cc(Br)ccc3O)[nH]n2)c1`, the growth is 48.3% (inactive).

Consider `CC1CCN(C(=O)CSc2nc3sc4c(c3c(=O)[nH]2)CCCC4)CC1`, for which the growth is 116% (inactive).

For `CNC(=O)Cc1nc(-c2cccc(NS(=O)(=O)c3c(F)cccc3F)c2F)c(-c2ccnc(Nc3ccccc3)n2)s1`, the growth is 6.8% (active).

Turning to `NC(=O)c1c(NC(=O)c2ccc(OCC3CCCO3)cc2)sc2c1CCCC2` (stereo not given), the growth was 105% (inactive).

Take `COc1ccc(-c2nc3sccn3c2-c2ccnc(NCCCNS(=O)(=O)c3ccc(F)cc3)n2)cc1`: the growth was 20% (inactive).

For `O=C(Nc1cccc(Cl)c1)c1cc([N+](=O)[O-])ccc1O`, the growth was 49.8% (inactive).

In the case of `O=C1CCC(=O)N1Cc1ccccc1`, the growth was 101% (inactive).

As to `CCc1cccc(C)c1NC(=O)c1sc2nc3c(cc2c1N)C(=O)CCC3`, the growth was 6.1% (active).

As to `O=C(Nc1cc(C(F)(F)F)cc(C(F)(F)F)c1)Nc1ccc(OCc2nnc(-c3ccc(Cl)cc3)o2)c(F)c1`, the growth is 10.8% (inactive).

With `Nc1nc(Cl)c2c(ncn2Cc2ccc(CCl)cc2)n1`, the growth was 91% (inactive).

Take `O=C(CCCn1c2c(sc3ccccc32)c(=O)n2nnc(-c3ccccc3)c12)NCCc1cnc[nH]1`: the growth is -100% (active).

With `Nc1ccc(S(=O)(=O)c2ccc(Cl)cc2)cc1`, the growth was 98.1% (inactive).

Take `COc1cc(-c2cc(/C=C3\CCCCC3=O)[nH]n2)cc(OC)c1OC`: the growth is 100% (inactive).

On to `Nc1c(C(=O)Nc2cccc(C(F)(F)F)c2)sc2nc3c(cc12)CCCCCC3`, for which the growth was 0.128% (active).

As to `CC[C@H](C)[C@@H]1NC(=O)[C@H]([C@@H](C)O)NC(=O)C(Cc2ccccc2)NC(=O)[C@@H]2CCCN2C(=O)C(C(C)C)NC(=O)C(Cc2ccccc2)NC(=O)CNC(=O)[C@@H]2CCCN2C1=O` (stereo not given in full), the growth is 76.2% (inactive).

In the case of `Cc1ccc2c(c1)ncn2-c1ncnc2c1CC(C)c1ccccc1N2C` (stereo not given), the growth is 0.836% (active).

Consider `NS(=O)(=O)c1ccc(NCC(=O)Nc2ccc(-c3nc4ccccc4s3)cc2)cc1`, for which the growth is 74.5% (inactive).

Turning to `CCCCCCCCCCn1cc[n+](C)c1`, the growth is 12.3% (inactive).

With `COc1ccc(OC)c(/C=C2\Oc3cc(OCCN4CCCC4)ccc3C2=O)c1`, the growth was 23.8% (inactive).

Consider `N#Cc1c(NC(=O)c2ccc([N+](=O)[O-])o2)[n+]([O-])c2cc(F)c(F)cc2[n+]1[O-]`, for which the growth is 102% (inactive).

In the case of `OCc1c(-c2ccccc2)nc2sccn12`, the growth is 109% (inactive).

With `C=C1C(=O)O[C@H]2[C@H]1CC/C(COC(=O)NCCc1cccc(OC)c1)=C\CC[C@@]1(C)O[C@@H]21`, the growth is 1.86% (active).

`COc1cc(-c2csc(NC(=O)Nc3ccc(Cl)cc3Cl)n2)cc(OC)c1OC`: the growth was 10.8% (inactive).

As to `CCN1C(=O)N(CC)C2C1NN=c1s/c(=C3\C(=O)N(C4CCCC4)c4ccccc43)c(=O)n12` (stereo not given), the growth was 1.3% (active).

For `COc1cc(NS(C)(=O)=O)ccc1Nc1c2ccc([N+](=O)[O-])cc2nc2c(C)cccc12`, the growth was -0.0847% (active).

`CN(C)c1nc(N)c(N=O)c(N)n1`: the growth was 117% (inactive).

With `Cc1cc2c(c(=O)o1)C(c1ccc(OC(=O)N3CCOCC3)cc1)C(C#N)=C(N)O2` (stereo not given), the growth was 104% (inactive).

As for `COc1cc(Cn2c(SCC(=O)Nc3ccc(Cl)cc3)nc3ccccc3c2=O)cc(OC)c1OC`, the growth was 87.4% (inactive).

On to `CC(=O)Nc1nc(C(=O)N2N=C(C)/C(=C/c3ccc(Cl)cc3)C2=O)cs1`, for which the growth is 108% (inactive).

For the compound `NC(=O)c1ccc2c(c1)OCO2`, the growth was 103% (inactive).

For the compound `COc1ccc(-c2nnc(COc3ccc(NC(=O)Nc4ccc(Cl)c(C(F)(F)F)c4)cc3F)o2)cc1`, the growth is 9.28% (active).

For `COc1ccc(S(=O)(=O)NCCNc2nccc(-c3c(-c4ccccc4)nc4sccn34)n2)cc1`, the growth was 25.4% (inactive).
